Compounds with a hit are over-represented: about 3.7% of the library has one in this group of screens.
Anthrax LF inh2 – anthrax lethal factor protease inhibition | P15917 | multiplex microsphere protease cleavage assay, LF | inhibition, % at 10 µM | 0.12% of 360,000 active | AID 588501; further: plate controls were buffer without enzyme for full effect and enzyme alone for no effect
Target sequence (P15917 whole entry, looked up): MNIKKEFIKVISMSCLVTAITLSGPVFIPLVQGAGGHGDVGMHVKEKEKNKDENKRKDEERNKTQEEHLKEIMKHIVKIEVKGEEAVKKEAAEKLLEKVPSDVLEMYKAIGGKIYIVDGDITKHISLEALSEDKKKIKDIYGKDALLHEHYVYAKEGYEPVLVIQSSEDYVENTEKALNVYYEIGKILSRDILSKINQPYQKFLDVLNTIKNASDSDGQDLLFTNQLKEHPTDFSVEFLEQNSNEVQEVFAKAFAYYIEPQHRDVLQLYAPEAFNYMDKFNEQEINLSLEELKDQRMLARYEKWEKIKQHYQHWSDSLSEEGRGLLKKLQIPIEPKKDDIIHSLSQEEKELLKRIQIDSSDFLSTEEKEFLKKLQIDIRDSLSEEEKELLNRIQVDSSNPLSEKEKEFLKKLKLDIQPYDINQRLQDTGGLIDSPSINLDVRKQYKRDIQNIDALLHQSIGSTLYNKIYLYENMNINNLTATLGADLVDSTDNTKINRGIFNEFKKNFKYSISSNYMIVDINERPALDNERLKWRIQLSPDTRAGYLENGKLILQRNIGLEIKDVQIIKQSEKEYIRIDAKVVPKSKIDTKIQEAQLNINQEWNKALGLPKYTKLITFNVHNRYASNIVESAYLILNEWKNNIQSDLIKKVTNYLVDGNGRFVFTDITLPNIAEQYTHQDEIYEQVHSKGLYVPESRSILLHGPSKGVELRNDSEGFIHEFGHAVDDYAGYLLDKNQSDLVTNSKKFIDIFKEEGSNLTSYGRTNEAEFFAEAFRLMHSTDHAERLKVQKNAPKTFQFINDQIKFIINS
BJeLR lethal – BJeLR cell viability loss. inhibition, % (no concentration beside the values). 0.17% of 300,000 active. BJeLR (HRASV12) viability, CellTiter-Glo ATP luminescence, 48 h. AID 1554; in the data active means inhibition above about 50%; inconclusive means no clear call, values can overlap the other calls
BoNT F protease – inhibitors of Botulinum neurotoxin F light chain protease. Multiplex microsphere protease cleavage assay, flow cytometry. inhibition, % at 10 µM. 0.22% of 360,000 active. AID 588497; in the data active means inhibition above about 35%, passing the limit was not always enough; inconclusive means no clear call, values can overlap the other calls; further: plate controls were buffer without enzyme for full effect and enzyme alone for no effect
Autofluor counter – counter-screen for toxin protease inhibitors: compound fluorescence; compound autofluorescence counterscreen, microsphere flow cytometry; stronger effect = higher value; fluorescence intensity (test concentration not listed); 3.1% of 360,000 active; in the data active means fluorescence intensity above about 16000; inconclusive means no clear call, values can overlap the other calls
Vc quorum ag – induces V. cholerae light production without autoinducers; AID 588436; V. cholerae BH1578 lux reporter, luminescence, 6 h; activation, % at 18.7 µM; 0.16% of 350,000 active; in the data active means activation mostly above about 9.7%, no sharp cut-off; inconclusive means no clear call, values can overlap the other calls; inactive means mostly below about 3.7%
BoNT A protease – BoNT A light chain protease inhibition. multiplex microsphere protease substrate cleavage, flow cytometry. inhibition, % at 10 µM. 0.17% of 360,000 active; further: plate controls were buffer without enzyme for full effect and enzyme alone for no effect
The depositor's hits bear a star; i = inactive; ? = inconclusive; . = not tested or not shown. Unless noted, no stated cut-off is given here; in the data, active means inhibition above about 30%; inconclusive means no clear call, values can overlap the other calls; inactive means below that.

SMILES	Anthrax LF inh2	BJeLR lethal	BoNT F protease	Autofluor counter	Vc quorum ag	BoNT A protease
CC1(C)C/C(=N\O)c2cc3c(nc2C1)CCCC3	-1	1	-6	23918*	i	-3
Cc1cc(C)cc(CC(=O)N2CCC2(C)C(=O)NS(=O)(=O)c2ccc(Br)cc2)c1 (stereo not given)	-2	.	-7	3509	-5	-1
NNC(=O)c1cccn(Cc2ccc(Cl)cc2Cl)c1=O	11	7	2	3096	-1	1
COc1ccc(CNC(=O)CN(Cc2ccc(Cl)cc2)S(=O)(=O)c2ccccc2)cc1	-1	19	-6	24986*	0	-4
Cc1cccc(C)c1NC(=S)N/N=C/c1ccc(OCCC(C)C)cc1	-1	-1	-6	20711*	-2	-4
O=C(CCC1CC(=O)Nc2ccccc21)NCc1ccccc1 (stereo not given)	-4	1	2	11388	0	0
CCc1nc2ccc(C(=O)Nc3cccc(NS(C)(=O)=O)c3)cn2c1N(CC)Cc1cccc(Br)c1	-1	.	-2	3835	i	0
CC1CSc2ccccc2NC1=S (stereo not given)	-6	2	-2	16476*	3	0
CCCN1CCN(C(=O)Nc2ccc(C(=O)OCC)cc2)CC1	-2	-1	-1	20252*	i	0
CCOc1ccc(N2CC(C(=O)Nc3cccc(S(=O)(=O)N4CCOCC4)c3)CC2=O)cc1 (stereo not given)	-6	.	-2	3027	i	0
O=C(CSc1nc2ccccc2c(=O)n1CC1CCCO1)NCC1CCCO1 (stereo not given)	-8	-8	8	17453*	i	?
O=C(CSc1nnc(-c2ccncc2)n1C1CC1)c1cccs1	-4	.	-3	3631	i	0
Cn1nc(C(F)(F)F)c(/C=N/OC(=O)c2ccccc2Cl)c1SCc1ccccc1Cl	0	-9	1	22148*	6	2
Cn1c(=O)n(C)c2cc(CNC(=O)[C@H]3O[C@@H](n4ccc(=O)[nH]c4=O)[C@H](O)[C@@H]3O)ccc21	9	.	-9	4576	.	0
Cc1ccc(-c2csc(C(O)c3cccc(Cl)c3)n2)cc1C (stereo not given)	-6	.	0	3620	0	0
Cc1cc(C)c2c(=O)[nH]c(SCC(=O)N3CCCCC3)nc2n1	-2	5	7	21909*	i	2
CCN(CC)Cc1cc(Nc2ccnc3cc(Cl)ccc23)ccc1O	10	3	-15	4630	i	-1
COC(=O)CSc1nnc(-c2ccc(S(=O)(=O)NCc3ccccc3Cl)cc2)o1	0	7	1	21867*	i	1
COc1ccc(C(O)c2nc(-c3ccncc3)cs2)cc1 (stereo not given)	1	.	0	3792	-1	0
Nc1nc2ncccc2cc1C(=O)NC1CCCCC1	3	.	6	5751	.	1
COc1ccccc1NC(=O)c1cc(S(=O)(=O)N2CCc3ccccc32)ccc1F	0	13	2	5319	-3	1
O=C1NC[C@@H](CCCCN2CCN(CCC3CCCCC3)C(=O)C2=O)N(CC2CCCCC2)C1=O	14	.	-4	5623	.	0
O=C(NNS(=O)(=O)c1ccc(F)cc1)c1ccccc1O	4	1	-10	4252	-1	4
COc1ccc(N(C)S(=O)(=O)c2cccc3cccnc23)c(OC)c1	-1	3	1	16783*	1	-1
Cc1ccc(S(=O)(=O)NNC(=O)c2ccccc2O)cc1	1	-1	39*	2084	i	3
SMILES	Anthrax LF inh2	BJeLR lethal	BoNT F protease	Autofluor counter	Vc quorum ag	BoNT A protease
N#Cc1ccc(-c2cccc3nccn23)cc1	-1	.	0	3366	i	0
Cn1c(=O)c(NC2CCCCC2)c2c3c(cccc31)C(=O)c1ccccc1-2	23	.	11	8853	0	44*
CC1=C(C(=O)N2CCCCCC2)CC(CC(=O)NCCCN(C)C)C(=O)N1CCCN1CCCC1=O (stereo not given)	-1	.	6	5653	.	0
COC(=O)[C@@H](NC(=O)NCc1cccs1)C(C)C	-5	5	-1	18068*	i	3
CCC(c1nnnn1-c1ccc2c(c1)OCCO2)N1CCN(c2ccccn2)CC1 (stereo not given)	2	.	-6	5315	.	0
Cc1oc(-c2ccccc2)cc1C(=O)Nc1ccccc1	-3	-12	-4	2847	17*	0
Cc1ccc(Cn2c(CN3CC(C)OC(C)C3)nc3c2c(=O)[nH]c(=O)n3C)cc1 (stereo not given)	-3	14	0	20485*	0	0
CCOc1cc(C)c(-c2onc(C(F)(F)F)c2-c2csc(C)n2)c(O)c1	-8	-9	1	22729*	0	3
COc1ccc(N2CCC(CNC(=O)Nc3ccccc3)C2)cc1 (stereo not given)	-13	-11	-22	19305*	i	6
COc1ccc(-n2nnc3c(=O)n(Cc4cc(C)ccc4C)cnc32)cc1	3	-7	16	17509*	i	11
COC(=O)C(NC(=O)C(C)Oc1ccccc1)C(C)C (stereo not given)	-6	-5	0	20348*	i	?
COc1ccccc1C(=O)Nn1c(C2CCC2)nc2ccccc2c1=O	0	-1	0	23194*	1	?
COc1ccc(C(N)c2csc(Nc3ccc(C(F)(F)F)cn3)n2)cc1 (stereo not given)	-9	.	-7	2958	i	0
COc1cc(NC(=O)c2ccc(-c3cnn(C)c3)c3ccoc23)cc(OC)c1OC	3	.	-1	4045	-1	0
Cc1nc(N2CCOCC2)c(C#N)c2c1COC(C)(C)C2	-2	4	-2	20542*	1	-2
COc1cc(/C=C/[N+](=O)[O-])ccc1O	2	72*	1	2863	1	0
CC(C)CN1CCC1(C)C(=O)Nc1cccc(C#N)c1 (stereo not given)	1	.	2	3732	1	0
CCN(C[C@H]1N[C@@](CC)(C(=O)OC)[C@H]2C(=O)N(Cc3ccccc3)C(=O)[C@@H]12)C(=O)c1ccc(C(C)(C)C)cc1	-1	.	2	3560	i	0
O=S(=O)(c1ccccc1)c1nc(-c2ccco2)oc1NCCN1CCOCC1	-2	3	-2	23098*	0	-2
Cc1ccc(C2CC(c3cccs3)n3nc(N)nc3N2)cc1 (stereo not given)	2	2	-2	16364*	i	1

From PubChem
